Assay results from PubChem BioAssay (EPA / NIEHS).
Activity calls are given as the source filed them. How the source made its calls: active means hit-call score of the fitted dose curve at least 0.9, where 1 is the maximum; inactive means score below 0.9.

read-out: Macrophage colony-stimulating factor (MCSF), CSF1 (gene 1435); assay: BSK_LPS_MCSF: BioMAP Diversity Plus: LPS Assay for Macrophage colony-stimulating factor (MCSF) Biomarker Activity (AID 2283083); details: primary human HUVEC with PBMC; actives raise or lower the signal
Protocol: BSK_LPS is a cell-based, multiplexed-readout assay that uses umbilical vein endothelium and peripheral blood mononuclear cells, a human vascular primary cell co-culture, with measurements taken at 24 hours after chemical dosing in a 96-well plate.BSK_LPS_MCSF is an assay component measured in the BSK_LPS assay. It measures M-CSF antibody related to regulation of gene expression using ELISA technology.Data from the assay component BSK_LPS_MCSF was analyzed into 1 assay endpoint. This assay endpoint, BSK_LPS_MCSF, was analyzed with bidirectional fitting relative to DMSO as the negative control and baseline of activity. Using a type of binding reporter, gain or loss-of-signal activity can be used to understand changes in the signaling as they relate to the gene CSF1. Furthermore, this assay endpoint can be referred to as a primary readout, because this assay has produced multiple assay endpoints where this one serves a signaling function. To generalize the intended target to other relatable targets, this assay endpoint is annotated to the cytokine intended target family, where the subfamily is colony stimulating factor.
The levels of cell surface (or secreted, indicated by the prefix "s") biomarker endpoints were measured by ELISA. Overt cytotoxicity to cells in confluent adherent cultures (all systems other than the BT system) was assessed by measuring total protein levels using sulforhodamine B (SRB) staining in parallel cultures at the time of biomarker measurements, indicated as SRB endpoints. For proliferation assays for adherent cell types, individual cell types are cultured at sub-confluence and relative cell numbers quantified by SRB staining at time points optimized for each system (48 h: 3C and CASM3C systems; 72 h: BT and HDF3CGF systems; 96 h: SAg system). SRB was performed by staining cells with 0.1% SRB after fixation with 10% TCA and reading wells at 560 nm.Viability and proliferation of PBMC (T cells) was quantified by Alamar Blue reduction for the SAg and BT systems. For PBMC viability (referred to as PBMC Cytotoxicity within the assay endpoint names), cells were plated (75,000/well in a 96-well plate) and then chemical samples added for 1 h before addition of activators, SEB and TSST-1 (20 ng/mL final concentration each). Cells were incubated for 90 h. Then, Alamar Blue (20 uL/well) (Invitrogen, Cat DAL1100) was added for 6 h, and the plates were read with a fluorescence microplate reader at 546/580 nm (excitation/emission). For PBMC proliferation, cells were plated and activated as above but incubated for only 16 h prior to addition of Alamar Blue. Plates were read after 6 h.

SMILES | outcome | AC50
NC1CCCCC1 | inactive | –
CCCCCCCCCC[N+](C)(C)[O-] | inactive | –
CC(=O)[C@@]1(O)CC[C@H]2[C@@H]3CCC4=CC(=O)CC[C@]4(C)[C@H]3CC[C@@]21C | inactive | –
O=C(Oc1ccccc1)c1cccc(C(=O)Oc2ccccc2)c1 | inactive | –
CCCCC(CC)COC(=O)CCCCCCCC(=O)OCC(CC)CCCC (stereo not given) | inactive | –
CCCCc1nc2cccnc2n1Cc1ccc(-c2ccccc2-c2nnn[nH]2)cc1 | inactive | –
CC(=O)O[C@]1(C(C)=O)CC[C@H]2[C@@H]3C=C(Cl)C4=CC(=O)[C@@H]5C[C@@H]5[C@]4(C)[C@H]3CC[C@@]21C | inactive | –
NC(=Nc1ccccc1)Nc1ccccc1 | – | 5.45 µM (active)
CC(C)(O)c1ccc(CNC(=O)c2cccnc2Oc2ccc(F)cc2)cc1 | inactive | –
Cn1cnc2c1c(=O)[nH]c(=O)n2C | inactive | –
NCCOCCOCCN | inactive | –
O=C1OC(c2ccc(O)cc2)(c2ccc(O)cc2)c2ccccc21 | – | 31.1 µM (active)
CCOCCOCCO | inactive | –
CN(C)CCCN(C)CCCN(C)C | inactive | –
CS(=O)(=O)c1ccc([C@@H](C[C@H]2CCC(=O)C2)C(=O)Nc2cnccn2)cc1Cl | inactive | –
CCC(C)N(C)C(=O)c1cc2ccccc2c(-c2ccccc2Cl)n1 (stereo not given) | inactive | –
CC(C)c1cccc(C(C)C)c1NC(=O)NS(=O)(=O)c1cc(C(C)(C)O)co1 | inactive | –
Oc1ccc(O)cc1 | – | 9.78 µM (active)
NC=O | inactive | –
CCCCCCCCCCCCCCCCO | inactive | –

SMILES | outcome | AC50
C/C=C/c1ccc(OC)cc1 | inactive | –
CCCC(=O)O | inactive | –
CC1(C)C(=O)NC(=O)N1CO | inactive | –
CCN(CC)CCOc1ccc(C(=C(Cl)c2ccccc2)c2ccccc2)cc1 | – | 9.21 µM (active)
C/C=C/C=C/C(=O)O | inactive | –
CC(=O)O | inactive | –
Nc1nc(=S)c2[nH]cnc2[nH]1 | inactive | –
S=c1[nH]c2ccccc2s1 | inactive | –
Cc1c(C)c2c(c(C)c1O)CCC(C)(COc1ccc(CC3SC(=O)NC3=O)cc1)O2 (stereo not given) | – | 31.6 µM (active)
OCC(O)CO | inactive | –
CC(=O)OC1CC(C)OC(C)O1 (stereo not given) | inactive | –
Cc1occc(=O)c1O | inactive | –
CCCCOC(=O)CCCCC(=O)OCCCC | inactive | –
COc1ccc(OC(F)(F)F)cc1CN[C@H]1CCCN[C@H]1c1ccccc1 | inactive | –
C#CC(O)C(CC)CCCC (stereo not given) | inactive | –
COC(=O)CCCC(=O)OC | inactive | –
O=NO | inactive | –
N[C@@H](Cc1c[nH]c2ccccc12)C(=O)O | inactive | –
O=C(O)CN(CC(=O)O)CC(=O)O | inactive | –
Cc1ccc(-c2cc(C(F)(F)F)nn2-c2ccc(S(N)(=O)=O)cc2)cc1 | – | 29.7 µM (active)
